An excerpt weighted towards active compounds, which were near 0.9% of everything screened.
PPARg SRC-1 ag – PPARgamma agonists recruiting SRC-1 coactivator, primary screen, biochemical | Peroxisome proliferator-activated receptor gamma (Homo sapiens), P37231 | PPARgamma-SRC-1 coactivator recruitment biochemical assay | activation, % at 8 µM | hit rate 0.41% among 200,000; in the data active means activation above about 19%;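 further: 0% = DMSO and 100% = reference agonist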
Target sequence (P37231 whole entry, looked up): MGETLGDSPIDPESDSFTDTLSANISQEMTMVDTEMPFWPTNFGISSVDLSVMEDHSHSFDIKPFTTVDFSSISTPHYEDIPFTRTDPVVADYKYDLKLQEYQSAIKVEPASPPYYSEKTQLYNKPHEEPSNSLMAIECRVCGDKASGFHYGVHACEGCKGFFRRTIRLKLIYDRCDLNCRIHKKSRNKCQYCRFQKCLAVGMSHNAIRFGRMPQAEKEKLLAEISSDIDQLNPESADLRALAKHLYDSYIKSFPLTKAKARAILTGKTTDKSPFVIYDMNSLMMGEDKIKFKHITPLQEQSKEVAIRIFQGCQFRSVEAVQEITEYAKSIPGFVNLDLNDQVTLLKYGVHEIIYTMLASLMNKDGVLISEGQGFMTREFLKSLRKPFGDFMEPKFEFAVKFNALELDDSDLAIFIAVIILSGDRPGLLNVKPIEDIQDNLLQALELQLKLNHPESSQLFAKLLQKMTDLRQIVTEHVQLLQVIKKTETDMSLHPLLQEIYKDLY
SRC3 TRFRET art – TR-FRET detection interference compounds, artefact control for PPARgamma SRC-3 recruitment agonists, biochemical, TR-FRET ratio. TR-FRET artefact counter-screen, PPARgamma/SRC-3 format; stronger effect = higher value. TR-FRET ratio at 8 µM. hit rate 0.39% among 99,000
SRC1 TRFRET art – TR-FRET detection interference compounds, primary screen, artefact control for PPARgamma SRC-1 recruitment agonists, biochemical, TR-FRET emission ratio; TR-FRET ratio at 8 µM; AID 1051, 2008; hit rate 0.34% among 99,000; TR-FRET detection artefact counter-screen; stronger effect = higher value; in the data active means TR-FRET ratio above about 2300
PPARg SRC3 recr – PPARgamma agonists recruiting SRC-3 coactivator, primary screen, biochemical | activation, % at 8 µM | Peroxisome proliferator-activated receptor gamma (Homo sapiens), P37231 | AID 731, 2007 | hit rate 0.26% among 200,000 | biochemical PPARgamma/SRC-3 coactivator recruitment assay; in the data active means activation above about 23%;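 further: 0% = DMSO and 100% = reference agonist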
PPARg SRC2 recr – agonists of PPARg-SRC-2 recruitment, primary screen, biochemical, HTS; Peroxisome proliferator-activated receptor gamma (Homo sapiens), P37231; PPARgamma LBD-SRC-2 recruitment; activation, % at 8 µM; hit rate 0.34% among 200,000; AID 1032, 2008; in the data active means activation above about 22%;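 further: 0% = vehicle and 100% = reference agonist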
TR-FRET SRC-2 ct – TR-FRET signal artefacts, primary screen, artefact control for PPARgamma SRC-2 agonist project, biochemical. TR-FRET artefact counter-screen; stronger effect = higher value. TR-FRET ratio at 8 µM. hit rate 0.4% among 200,000. AID 1049, 2008
Active calls of the source: *; . = not tested or not shown. Unless noted, no stated cut-off is given here; in the data, active means TR-FRET ratio above about 2000; inactive means the rest.

SMILES	PPARg SRC-1 ag	SRC3 TRFRET art	SRC1 TRFRET art	PPARg SRC3 recr	PPARg SRC2 recr	TR-FRET SRC-2 ct
Cc1ccc2nc(-c3ccc(NC(=O)CCS(=O)(=O)c4ccccc4)cc3)sc2c1	3.7	2301*	1675	3.2	2.6	1685
Cc1cc(C)n(CCc2nc(-c3ccco3)cs2)n1	-5.5	.	.	-3.1	6.3	1596
COc1ccc(-n2nnnc2SCC(=O)c2cc3ccccc3o2)cc1	7.0	.	.	2.5	0.9	2072*
CCCCOC(=O)N/N=C/C=C/c1ccccc1	10.9	1739	2344*	5.8	-0.9	1669
N#Cc1c(N)nc(SCC(=O)C23CC4CC(CC(C4)C2)C3)c(C#N)c1-c1ccc(Cl)cc1	98.8*	.	.	4.2	2.4	1336
Cn1c(SCc2cccnc2)nc2c(c1=O)SCC2	4.5	1534	1719	0.0	20.8	2241*
O=[N+]([O-])c1ccc(N/N=C/c2c[nH]c3ccccc23)cc1	-1.1	.	.	6.4	12.1	1738
COc1ccc(S(=O)(=O)N(C)C)cc1NS(=O)(=O)c1ccc(F)c(F)c1F	-4.5	1442	1737	1.5	3.6	1465
O=C(CSc1ncnc2c1nnn2Cc1ccccc1F)N1CCN(c2ccccc2)CC1	3.0	.	.	-3.8	67.4*	2938*
Cc1c(N=Cc2nc3ccccc3n2C)c(=O)n(-c2ccccc2)n1C	7.3	.	.	4.8	2.3	1578
Cc1ccc(S(=O)(=O)c2nc(NN(C)C)sc2Cl)cc1	6.5	1565	1925	-1.3	4.7	1700
Cc1ccc(/C=N/N2CCN(c3ccc(Cl)cc3)CC2)o1	11.2	.	.	-4.3	1.1	1514
NS(=O)(=O)c1ccc(CCNC(=O)c2cc(-c3ccccc3)nc3ccccc23)cc1	-0.9	1586	1708	0.3	-1.2	1481
COc1ccc(-c2cn3cccnc3n2)cc1Br	-0.2	1496	1584	0.1	1.3	1548
Clc1ccc(-c2ccnc(-n3cccc3)n2)s1	0.5	1708	1910	6.2	7.4	1522
CC(OC(=O)c1cc2sccc2n1C)C(=O)NCc1cccs1 (stereo not drawn)	23.6*	.	.	7.8	1.0	1517
Cc1ccc(-c2nnc(NCc3nc4ccccc4[nH]3)c3ccccc23)cc1S(=O)(=O)N1CCCCC1	5.2	2547*	2094	0.1	5.1	1948
Cc1cc(N2CCN(C)CC2)ccc1NC(=O)c1cccc(S(=O)(=O)N2CCc3ccccc3C2)c1	6.1	1680	1795	3.1	4.6	1668
Cn1cc(/C=N/n2cnc3sc4c(c3c2=O)CCCC4)c2ccccc21	7.0	.	.	10.4	2.4	1972*
O=C(Cc1csc(NC(=O)c2ccc(F)cc2)n1)NO	7.2	1395	1895	0.7	3.8	1570
COc1ccc(-c2c(C#N)c(C)nc3c2C(=O)c2ccccc2-3)cc1	23.9*	.	.	-14.3	-2.4	1442
CC(=O)NC1(NC(C)=O)CCN(C)CC1	-0.3	1455	1566	-4.1	-0.8	1587
O=C(NC(=S)NCc1ccccc1)C1CCCCC1	10.8	.	.	-6.1	10.9	1245
CCOC(=O)c1c(NC(=O)CSc2nnc(-c3c[nH]c4ccccc34)n2CCOC)sc2c1CCCCC2	-0.9	1556	1650	8.3	0.1	1477
Cc1[nH]c2ccccc2c1C(=O)NS(=O)(=O)Nc1ccc(Cl)cc1	8.2	1534	1716	3.9	2.0	1495
SMILES	PPARg SRC-1 ag	SRC3 TRFRET art	SRC1 TRFRET art	PPARg SRC3 recr	PPARg SRC2 recr	TR-FRET SRC-2 ct
O=C1CCC(=O)N1CC(=O)N(c1ccccc1)c1ccccc1	0.3	1719	2067	5.0	-2.5	1697
CCOc1ccccc1-n1c(C)nc2cc(C(=O)O)ccc21	8.1	1625	2322*	5.3	-3.1	1695
O=C(NCCCN1CCCC1=O)c1ccc(Cl)c(Cl)c1	-0.8	1817	1845	5.2	11.2	1588
COC(=O)C1=C(C)NC(=O)CC1c1cc2c(cc1Br)OCO2 (stereo not drawn)	-1.3	2175*	1895	5.9	-2.7	1470
COc1ccc2[nH]c(=S)[nH]c2c1	4.7	.	.	10.5	12.6	1534
OCC1(Cc2ccc(Cl)cc2)CCN(Cc2ccc3nsnc3c2)CC1	18.1	2045	2393*	14.2	19.6	1895
O=C(Nc1ccc2oc(-c3ccc4ccccc4c3)nc2c1)c1ccc2c(c1)OCCO2	27.1*	.	.	7.4	6.9	1469
CN=C1CC(SC)=C1c1ccc(C)cc1	10.1	.	.	-1.6	23.6*	1559
Cc1ccc(-c2[nH]c3ccccc3c2SCCNC(=O)c2cc3ccccc3oc2=O)cc1	6.9	1709	1683	6.3	4.2	1384
CC(=O)Nc1c(O)nc(SCC(=O)Nc2ccc(C(C)=O)cc2)[nH]c1=O	5.2	.	.	26.5*	8.4	1727
CN1/C(=C\C(=O)CSc2nnc(NCc3ccccc3)s2)C(C)(C)c2ccccc21	11.6	2062*	1935	1.6	-2.7	1667
O=C(c1ccco1)N1CCN(C(=O)c2cc(-c3ccncc3)nc3ccc(Br)cc23)CC1	8.9	.	.	15.3	4.8	1679
CCN(CC)S(=O)(=O)c1cccc(NC(=O)COC(=O)c2n[nH]c(=O)c3ccccc23)c1	21.8*	1541	1936	6.0	7.6	1961
CC(C)Cc1nc(Cl)c(C#N)c2c1CCCC2	-6.7	2298*	1692	21.5	-6.5	1374
O=C(c1cc2sccc2n1Cc1ccc(F)cc1)N1CCN(c2nc3ccccc3s2)CC1	7.8	.	.	-3.4	7.5	2655*
CCOC(=O)N1CCN(C(=S)Nc2cc(S(=O)(=O)N3CCOCC3)ccc2Cl)CC1	0.4	1483	1806	-0.8	1.7	1682
COc1ccc(C2=NN(c3nc(-c4ccccc4)c(CC(=O)O)s3)C(c3ccco3)C2)cc1 (stereo not drawn)	6.6	2153*	2061	14.2	0.9	1644
Cc1[nH]c2ccccc2c1/C=C(\C#N)C(=O)NCc1ccccc1	5.3	1618	1808	1.5	-1.0	1429
Cc1cc(C)c2nc(SCC(=O)Nc3ccc(S(=O)(=O)N4CCCC4)cc3)c(C)cc2c1	8.7	.	.	7.5	2.0	1973*
CCC(C)NC(=O)CC(c1ccccc1)c1cc(C)ccc1O (stereo not drawn)	5.7	1523	1979	2.5	3.9	1666
O=C(/C=C/c1ccccc1)N/C(=C/c1ccccc1)C(=O)N1CCCCC1	9.0	.	.	-3.1	10.2	1767

Bioassay records from PubChem BioAssay.
